Screening data from PubChem BioAssay.
Rows were chosen to be rich in hits. Some 22% of all compounds tested hit in one or more screens of this group.
CYP2C9 inhib: human CYP2C9 inhibition; P11712; CYP2C9 Supersomes, luciferin-H conversion, luminescence; inhibition, % at 5 µM; 20% of 96,000 active;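 active means blocking of liver enzyme CYP2C9 beyond about 50% at 5 µM, limit read from the data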
Target sequence (P11712 whole entry, looked up): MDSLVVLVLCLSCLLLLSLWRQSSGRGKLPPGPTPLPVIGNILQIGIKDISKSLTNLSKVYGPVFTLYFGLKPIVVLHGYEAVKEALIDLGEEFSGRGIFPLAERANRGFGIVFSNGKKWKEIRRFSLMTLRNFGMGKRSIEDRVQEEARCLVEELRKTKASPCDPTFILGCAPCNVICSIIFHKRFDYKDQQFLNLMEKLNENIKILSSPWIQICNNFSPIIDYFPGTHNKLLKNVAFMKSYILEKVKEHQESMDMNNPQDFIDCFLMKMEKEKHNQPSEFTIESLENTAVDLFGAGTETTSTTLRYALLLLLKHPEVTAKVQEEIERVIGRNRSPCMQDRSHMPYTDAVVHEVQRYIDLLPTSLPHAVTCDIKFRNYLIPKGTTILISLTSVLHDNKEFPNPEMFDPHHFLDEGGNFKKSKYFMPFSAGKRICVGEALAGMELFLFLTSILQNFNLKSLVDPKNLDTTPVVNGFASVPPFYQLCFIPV
Measles CPE: protection of cells from measles virus. Measles virus-infected cells, CPE protection, absorbance. protection (pct of control), % at 4 µM. 1.5% of 140,000 active. AID 841; in the data active means protection mostly above about 24%, no sharp cut-off; inactive means mostly below about 26%
CYP2C19 act: increases human CYP2C19 enzyme activity. 96,000 tested, under 10 active. activation factor at 5 µM. recombinant CYP2C19, luciferin-H EGE luminescence; stronger effect = higher value; 0 = fully inhibited enzyme, 1 = untreated enzyme. P33261;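 active means activation factor of at least 2 at 5 µM in the primary screen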;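 further: 0 = wells with 2.5 mM tranylcypromine and 1 = vehicle-only wells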
CYP2C19 inh: blocks human cytochrome P450 2C19; AID 778; 21% of 96,000 active; CYP2C19 Supersomes, luciferin-H EGE luminescence, 30 min; P33261; inhibition, % at 5 µM;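 active means CYP2C19 inhibition above a set limit at 5 µM in the primary screen, cut at about 50% in these data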;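 further: plate controls were negative control wells for no effect and 2.5 mM tranylcypromine positive control for full effect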
CYP2C9 act: activators of human CYP2C9. recombinant CYP2C9, luciferin-H conversion, luminescence; stronger effect = higher value; factor 1 = untreated enzyme, 0 = blocked. activation factor at 5 µM. 1.4% of 96,000 active. AID 1024;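 active means activation factor of 2 or more for CYP2C9 at a 5 µM dose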;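 further: 0 = sulfaphenazole-blocked wells and 1 = vehicle-only wells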
The depositor's hits bear a star; nt = no result shown.

SMILES	CYP2C9 inhib	Measles CPE	CYP2C19 act	CYP2C19 inh	CYP2C9 act
Cc1c(Cl)cccc1NC(=O)CCC(=O)NNC(=O)c1ccccc1	nt	13	nt	nt	nt
COc1ccc(CCNC(=O)c2nnn(-c3cccc(C)c3)c2N)cc1OC	68*	5	0.9	8	0.3
CCN(CC)S(=O)(=O)c1ccc(OC)c(NC(=O)CSc2cc(Cl)ccc2Cl)c1	nt	5	nt	nt	nt
Fc1ccc(Nc2nc(N3CCOCC3)c3ccccc3n2)cc1	74*	nt	0.2	76*	0.3
CCOc1ccccc1-c1nc(-c2ccc(C)nc2OC)no1	-30	8	0.9	13	1.3
COc1ccc(NC(=O)Cn2cccc2)cc1Cl	2	41*	0.7	28	1
COc1cccc(CSc2nc3cc4c(cc3cc2C)OCCO4)c1	nt	15	nt	nt	nt
CCOc1ccccc1N1CCN(S(=O)(=O)c2cccc3nsnc23)CC1	70*	7	0.1	94*	0.3
COc1ccccc1-n1cnnc1SC(C)C(=O)Nc1cccc([N+](=O)[O-])c1 (stereo not drawn)	nt	10	nt	nt	nt
Clc1ccc(CNC2CCCC2)cc1	19	14	0.2	78*	0.8
CCOC(=O)C(C)Sc1nnc(-c2ccccc2O)n1-c1ccc(C)cc1 (stereo not drawn)	26	7	0.5	48	0.7
C=CCSc1nnc2nc3c(nn12)c1cc(C)ccc1n3CC=C	56*	24	0.7	33	0.4
CCN(CC)S(=O)(=O)c1ccc(Cl)c(NC(=O)c2cc(Cl)cc(Cl)c2)c1	nt	14	nt	nt	nt
Cn1nc(N)c2c(-c3ccc(Cl)cc3)c(C#N)c(N)nc21	nt	4	nt	nt	nt
CC(C)OCCCNC(=O)c1ccccc1Oc1ccccc1	32	21	0.7	31	0.7
CN(CCNC(=O)c1cn(C)c2ccc(S(=O)(=O)N(C)C)cc2c1=O)CCc1ccccc1	47	6	0.9	6	0.5
O=C(CSc1nnnn1C1CCCCC1)Nc1cccc(NC(=O)c2ccco2)c1	77*	16	0.3	69*	0.2
O=C(c1oc(=O)c2ccccc2c1-c1ccccc1)N1CCC(O)CC1	23	9	0.6	43	0.8
CCOC(=O)c1c(-c2ccccc2)csc1NC(=O)c1ccc(S(=O)(=O)N2CC(C)OC(C)C2)cc1 (stereo not drawn)	77*	14	0.6	39	0.2
Cc1nnc(NC(=O)COc2ccccc2)s1	22	12	0.9	13	0.8
COc1ccccc1-c1cc(C(=O)N/N=C\c2cnn(C)c2C)c2ccccc2n1	nt	3	nt	nt	nt
Cc1ccc2nc(Nc3nc(CSc4nnnn4-c4ccccc4)cc(=O)[nH]3)nc(C)c2c1	80*	19	0.3	67*	0.2
C=CCSc1nnc(-c2cc3c(s2)-c2ccccc2CC3)o1	-2	2	1	4	1
COc1ccc(OC)c(C(=O)c2ccccc2)c1	nt	9	nt	nt	nt
COc1ccc(N(CC(=O)Nc2ccc3c(c2)OCO3)S(=O)(=O)c2ccc(F)cc2)cc1	nt	16	nt	nt	nt
SMILES	CYP2C9 inhib	Measles CPE	CYP2C19 act	CYP2C19 inh	CYP2C9 act
COC(=O)c1cc(NC(=O)Cn2c(=O)cnc3ccccc32)cc(C(=O)OC)c1	89*	7	0.8	19	0.1
N#Cc1c(C(F)(F)F)cc(-c2ccc(Cl)cc2)[nH]c1=O	55*	3	1	0	0.4
CCOC(=O)c1ccc(-c2c(C(=O)OCC)oc3cc(O)c(CC)cc3c2=O)o1	97*	1	0.3	68*	0
O=C(NCc1ccccn1)c1cccc(NS(=O)(=O)c2ccccc2F)c1	nt	28	nt	nt	nt
CCCN1C(=O)c2cc(C(=O)NCc3ccc(OC)cc3)ccc2C1O (stereo not drawn)	15	0	1	-3	0.9
O=C(Nc1cccc(Cl)c1)N(CCCN1CCOCC1)Cc1ccccc1F	65*	2	0.7	28	0.3
C/C(=N/Nc1ccc(C(=O)O)cc1)c1ccc(O)c(O)c1O	nt	4	nt	nt	nt
COC(=O)c1cc(=O)n(Cc2ccc3c(c2)OCO3)c(=Nc2ccccc2)s1	68*	11	0.8	17	0.3
CC1CCCC(N2CCN(C(=O)c3cccc(F)c3)CC2)C1 (stereo not drawn)	42	1	0.1	89*	0.6
CCN(CC)S(=O)(=O)c1cccc(-c2nnc(SCC#N)n2Cc2ccccc2)c1	18	5	0.8	23	0.8
Cc1ccc2occ(/C=N/NC(N)=S)c(=O)c2c1	nt	30*	nt	nt	nt
CC1(C)N=C(c2ccccc2)C(=O)N1	-7	13	0.6	42	1.1
CCOc1ccc(C(C)=O)cc1CSc1nnc(-c2ccoc2C)n1N	74*	2	0.1	86*	0.3
Cc1ccc(S(=O)(=O)N(C(=O)c2ccncc2)c2ccc(OC(=O)c3ccncc3)c3ccccc23)cc1	nt	13	nt	nt	nt
Cc1ccc(S(=O)(=O)N2CCCN(S(=O)(=O)c3ccc(C)c(C)c3)CC2)cc1C	-18	17	0.9	8	1.2
COCCN(C(=O)COc1ccc(Cl)cc1)c1nnc(-c2cccnc2)s1	nt	8	nt	nt	nt
COc1cc(C2=NOC(C(=O)NCc3ccc(F)cc3)C2)cc(OC)c1OC (stereo not drawn)	-61	3	0.3	69*	1.6
Nc1nnnn1/N=C/C=C/c1ccccc1	21	12	0.9	13	0.8
Cc1cc(NC(=O)Cn2nnc3sc4c(c3c2=O)CCCC4)no1	21	5	0.9	6	0.8
CC(=Nc1ccccc1C)C1=C(O)CSC1=O	23	6	0.2	75*	0.8
Cn1c(=O)c2c(nc(N3CCN(Cc4ccccc4)CC3)n2CCSc2ncccn2)n(C)c1=O	12	nt	0.8	16	0.9
O=S(=O)(c1ccccc1)N(CC(O)Cn1c2ccccc2c2ccccc21)c1ccccc1 (stereo not drawn)	79*	13	0.5	50	0.2
COc1ccc(CCNC(=O)c2cc3c(=O)n4cccc(C)c4nc3n(Cc3ccncc3)c2=N)cc1	87*	nt	0.1	90*	0.1
CC(C)CNC(=O)CSc1ccc(Cl)cc1	32	10	0.6	40	0.7
Cc1c(NC(=O)C(C)Sc2n[nH]c(N)n2)c(=O)n(-c2ccccc2)n1C (stereo not drawn)	-12	8	1.1	-6	1.1
CCOC(=O)C1=C(C)C(c2ccc(OC)cc2)NC(=S)N1 (stereo not drawn)	82*	3	0.4	59*	0.2
COc1ccc(C(=O)CCc2nc3ccccc3s2)cc1	nt	27	nt	nt	nt
COc1cccc(C2CC(c3ccccc3Cl)n3ncnc3N2)c1 (stereo not drawn)	52*	6	0	97*	0.5
